Experimental data: PubChem BioAssay (EPA / NIEHS)
Inconclusive results are not listed. The source made the active and inactive calls. Rule for the calls: active = hit-call score of the fitted dose curve at least 0.9, where 1 is the maximum; inconclusive = response in the unintended direction; inactive = score below 0.9.

Assay: ACEA_ER_AUC_viability: ACEA Biosciences xCELLigence Real-Time Cell Analysis on Estrogen Receptor Agonism for Viability (AID 2283782);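 note: hit means loss of impedance signal meaning reduced cell growth or viability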
Method in brief: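 Viability endpoint: reduced impedance area under the curve relative to DMSO, recorded by real-time electrode sensing over ~80 h of continuous exposure. Duplicate plates of T47D in hormone-depleted medium; eight concentrations, 1:4 dilutions, 100 uM maximum.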

Row | SMILES | outcome | AC50
1 | CC(C)=CCCC(C)O (stereo not given) | inactive | 
2 | CCc1cc(Cc2cc(CC)c(N)c(CC)c2)cc(CC)c1N |  | 68.3 µM (active)
3 | CCCCCCCC/C=C\CCCCCCCC(=O)N(C)CC(=O)O |  | 83.4 µM (active)
4 | CCC(=O)OC(C)c1ccccc1 (stereo not given) |  | 79.9 µM (active)
5 | CCc1cccc(C)c1N(C(=O)C(=O)O)C(C)COC (stereo not given) | inactive | 
6 | Brc1nc2ccccc2s1 | inactive | 
7 | c1ccc(C[P+](c2ccccc2)(c2ccccc2)c2ccccc2)cc1 |  | 83.7 µM (active)
8 | CN1CN(C)CN(C)C1 | inactive | 
9 | Cc1ccc(S(=O)(=O)C(I)I)cc1 |  | 4.22 µM (active)
10 | CCN(CCO)S(=O)(=O)C(F)(F)C(F)(F)C(F)(F)C(F)(F)C(F)(F)C(F)(F)C(F)(F)C(F)(F)F |  | 20.2 µM (active)
11 | CN(C(=O)C(F)(F)C(F)(F)C(F)(F)F)[Si](C)(C)C | inactive | 
12 | COCCC(=O)OC | inactive | 
13 | O=S(=O)(OCC(F)(F)F)C(F)(F)C(F)(F)C(F)(F)C(F)(F)F | inactive | 
14 | OCC(O)CC(F)(F)C(F)(F)C(F)(F)C(F)(F)C(F)(F)C(F)(F)C(F)(F)C(F)(F)F (stereo not given) | inactive | 
15 | O=C1c2ccccc2C(=O)c2c(Cl)cccc21 | inactive | 
16 | CC1=CCC(=O)O1 | inactive | 
17 | NC(=O)C(F)(F)C(F)(F)C(F)(F)F | inactive | 
18 | Brc1ccccn1 | inactive | 

Row | SMILES | outcome | AC50
19 | O=C(O)C(F)(F)C(F)(F)C(F)(F)C(=O)O | inactive | 
20 | C=C(C)CCCC | inactive | 
21 | CC(C)CCCC(C)CCO (stereo not given) | inactive | 
22 | O=c1[nH]cccc1O |  | 25.7 µM (active)
23 | CC1=CC2C3C=CC(C3)C2C1C (stereo not given) |  | 50 µM (active)
24 | CCOCN(C(=O)CS(=O)(=O)O)c1c(C)cccc1CC | inactive | 
25 | OCCCCl | inactive | 
26 | CCC/C=C/CO | inactive | 
27 | Cc1cnccn1 | inactive | 
28 | O=S(=O)(O)c1ccc(Cl)cc1 | inactive | 
29 | Oc1ccc(C2(c3ccc(O)c(C4CCCCC4)c3)CCCCC2)cc1C1CCCCC1 |  | 38.9 µM (active)
30 | CCCCOC(=O)C(C)O (stereo not given) | inactive | 
31 | Oc1ccc2c(c1)CCC2 | inactive | 
32 | CCN(CC)c1ccc2c(c1)Oc1cc(N(CC)CC)ccc1C21OC(=O)c2ccccc21 |  | 8.06 µM (active)
33 | C[Si](C)O[Si](C)C |  | 50 µM (active)
34 | NC(=O)C(F)(F)C(F)(F)C(F)(F)C(F)(F)C(F)(F)C(F)(F)C(F)(F)F | inactive | 
35 | NC(O)(C(F)(F)F)C(F)(F)F | inactive | 
